A short description of assay [1]: compounds binding Alexa647 anti-His antibody – biochemical, small-molecule microarray, 635 nm fluorescence, artefact control for SMM control protein annotation, primary screen (AID 1128).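 Note: score merges feature fluorescence with signal-to-noise for each printed compound spot.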 The note with it: higher = more signal.
For assay [2], the system named is Human papillomavirus type 1a E7 protein (residues 1-88). Description: HPV1a E7 small-molecule binders, primary screen, biochemical, small-molecule microarray, residues 1-88, 635 nm (AID 1129). Particulars: small-molecule microarray binding, fluorescence 635 nm; higher = more signal.
The target of assay [3] is Focal adhesion kinase 1 (Homo sapiens) (UniProt Q05397). Description: PTK2 protein binding on printed compound slides – biochemical, small-molecule microarray, 635/667 nm fluorescence, BSA, DTT, primary screen (AID 1130).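 Note: composite of spot emission at 667 nm and signal to noise over triplicate slides.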 The note with it: 635 nm fluorescence, higher = more signal.
Assay [4] has as its system Fibrinogen (Alexa647-labelled). Briefly: Alexa647-fibrinogen binding to printed small molecules – biochemical, small-molecule microarray, 635/667 nm fluorescence, artefact control for SMM control-protein annotation, profiling panel (AID 1131).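 Note: z-score merges 667 nm fluorescence with per-spot signal-to-noise over triplicate slides.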 Particulars: fibrinogen-A647 binding fluorescence, higher = more signal.
Assay [5] has as its target Follistatin (Homo sapiens) (UniProt P19883). Briefly: FST protein binding to printed compounds – biochemical, small-molecule microarray, 635/667 nm fluorescence, primary screen (AID 1132). Particulars: 635 nm fluorescence, higher = more signal.
For assay [6], the target named is Fibroblast growth factor 2 (Homo sapiens) (UniProt P09038). Description: basic fibroblast growth factor binding to printed compounds – biochemical, small-molecule microarray, 635/667 nm fluorescence, primary screen (AID 1133). The note with it: FGF2, fluorescence 635/667, higher = more signal.
Assay [7] can be described thus: JC-1 mitochondrial potential readout, lung cancer cells – cell-based, A549, JC-1 fluorescence, basal, 24 h, 100 nL, profiling panel (AID 1138).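 Note: A549 lung adenocarcinoma cells under basal conditions with no added stimulus; test concentration not given here.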 The note with it: higher = more signal.
A further assay has as its system Lefty1. Briefly: Lefty1 protein binding to printed compounds – biochemical, small-molecule microarray, 635/667 nm fluorescence, primary screen (AID 1139). The note with it: fluorescence 635/667, higher = more signal.
Assay [8] deals with wheat germ agglutinin (Triticum aestivum), Alexa647-labelled. Briefly: Alexa647-WGA lectin binding to printed small molecules – biochemical, small-molecule microarray, 635/667 nm fluorescence, artefact control for SMM control-protein annotation, profiling panel (AID 1140).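 Note: score merges 667 nm feature emission with signal to noise over triplicate slides.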 Particulars: WGA-A647 binding, 635 nm fluorescence, higher = more signal.
For assay [9], the target named is Luciferin 4-monooxygenase (Photinus pyralis) (UniProt P08659). Description: inhibition of purified Photinus pyralis luciferase – biochemical, luminescence, purified enzyme, 2006 set, primary screen (AID 1141).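 Note: cell-free assay with purified firefly luciferase at 100 ng per well in PBS; test concentration not given here.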 The note with it: purified firefly luciferase, SteadyGlo luminescence, 30 min; higher = more signal, called active from +8 up or from −8 down.
The subject of assay [10] is Wnt5a (protein binding on small-molecule microarray). Description: small molecules binding Wnt5a protein – biophysical, small-molecule microarray, 635/667 nm fluorescence, primary screen (AID 1142).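 Note: fluorescence read at 667 nm with signal to noise per printed feature.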 The note with it: 635 nm fluorescence, higher = more signal.
The nature of assay [11]: ATP-based viability of Huh7 replicon cells – cell-based, CellTiter-Glo luminescence, basal, 48 h, cytotoxicity control for HCV replication inhibitor project, primary screen (AID 1143).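 Note: Huh7 hepatoma cells carrying a hepatitis C replication reporter with no stimulus; test concentration not given here.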 The note with it: higher = more signal, called active from +8 up or from −8 down.
Assay [12] can be described thus: Pseudomonas biofilm growth suppression – PAO1 strain, BacTiter-Glo luminescence, LB-PBS, primary screen (AID 1144). The note with it: P. aeruginosa PAO1 biofilm, 12 h, higher = more signal.
Assay [13] in a line: basal CRE-LacZ reporter activity in PC12 – cell-based, unstimulated, primary screen (AID 1145). The note with it: no forskolin, luminescence, 4.5 h, higher = more signal, called active from +8 up or from −8 down.
Assay [14] in a line: forskolin-driven CRE-LacZ activity in PC12 – cell-based, CRE-LacZ reporter, forskolin-stimulated, primary screen (AID 1146).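 Note: PC12 cells with 6xCRE LacZ reporter stimulated by forskolin 10 µM; beta-galactosidase reporter signal reflecting CREB driven transcription.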 Particulars: luminescence, 4.5 h, higher = more signal, called active from +8 up or from −8 down.
For assay [15], the target named is Streptavidin (Streptomyces avidinii) (UniProt P22629). Description: compounds binding control protein streptavidin – biophysical, small-molecule microarray, 635/667 nm fluorescence, artefact control for SMM compound annotation, primary screen (AID 1147).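 Note: signal reflects streptavidin binding to arrayed compounds as a control protein.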 The note with it: higher = more signal.
The nature of assay [16]: probe aInhba binding on compound microarray – biochemical, small-molecule microarray, 635/667 nm fluorescence, primary screen (AID 1148).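 Note: score merges 667nm spot fluorescence with signal-to-noise for antibody binding to printed compounds.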 The note with it: higher = more signal.
For assay [17], the target named is Torsin-1A (Homo sapiens) (UniProt O14656). Description: TOR1A wild-type binding on microarray – cell lysate, small-molecule microarray, lysate, 635/667 nm, primary screen (AID 1149). Particulars: COS7 hTOR1A-WT lysate, 635 nm fluorescence, higher = more signal.
Assay [18] shares this target. Description: torsin A mutant lysate binding on microarrays – cell lysate, small-molecule microarray, COS7 lysate, 635/667 nm fluorescence, primary screen (AID 1150).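 Note: score pools 667 nm emission and signal to noise measuring lysate protein binding.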 Particulars: COS7 hTOR1A mutant lysate, 635 nm fluorescence, higher = more signal.
Assay [19] has as its system Sonic hedgehog protein (Shh). Briefly: Sonic hedgehog microarray binding compounds – biochemical, small-molecule microarray, 635/667 nm fluorescence, primary screen (AID 1151).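 Note: Shh protein binding to compounds spotted on small-molecule microarray slides; score combines spot fluorescence intensity with signal-to-noise across triplicate slides.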 Particulars: 635 nm fluorescence, higher = more signal.

The source made the active and inactive calls. Unless noted, the rule behind the calls is not given here.

Chain of Fibroblast growth factor 2 (Homo sapiens) (P09038 whole entry, looked up): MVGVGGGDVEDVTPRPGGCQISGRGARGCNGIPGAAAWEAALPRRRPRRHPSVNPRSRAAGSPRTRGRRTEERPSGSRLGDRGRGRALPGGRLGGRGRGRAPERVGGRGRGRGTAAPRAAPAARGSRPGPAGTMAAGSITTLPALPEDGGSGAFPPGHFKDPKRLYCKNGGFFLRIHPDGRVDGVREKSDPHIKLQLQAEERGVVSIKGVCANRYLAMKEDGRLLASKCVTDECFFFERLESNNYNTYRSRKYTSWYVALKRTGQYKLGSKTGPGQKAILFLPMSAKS
Chain of Luciferin 4-monooxygenase (Photinus pyralis) (P08659 whole entry, looked up): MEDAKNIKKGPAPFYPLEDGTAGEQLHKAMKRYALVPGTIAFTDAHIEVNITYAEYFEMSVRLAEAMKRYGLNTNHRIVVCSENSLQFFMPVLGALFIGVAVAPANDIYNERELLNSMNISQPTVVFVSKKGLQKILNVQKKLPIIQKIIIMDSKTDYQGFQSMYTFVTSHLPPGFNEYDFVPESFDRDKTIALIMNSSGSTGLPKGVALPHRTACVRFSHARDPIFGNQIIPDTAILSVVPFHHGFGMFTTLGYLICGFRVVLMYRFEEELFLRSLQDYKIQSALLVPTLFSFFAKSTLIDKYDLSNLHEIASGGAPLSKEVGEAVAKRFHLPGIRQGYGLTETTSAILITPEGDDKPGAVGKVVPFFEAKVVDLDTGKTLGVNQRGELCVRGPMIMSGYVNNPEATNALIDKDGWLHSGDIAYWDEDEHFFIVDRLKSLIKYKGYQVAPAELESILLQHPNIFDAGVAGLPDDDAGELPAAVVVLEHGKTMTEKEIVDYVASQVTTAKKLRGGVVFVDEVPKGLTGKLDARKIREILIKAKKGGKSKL
Chain of Follistatin (Homo sapiens) (P19883 whole entry, looked up): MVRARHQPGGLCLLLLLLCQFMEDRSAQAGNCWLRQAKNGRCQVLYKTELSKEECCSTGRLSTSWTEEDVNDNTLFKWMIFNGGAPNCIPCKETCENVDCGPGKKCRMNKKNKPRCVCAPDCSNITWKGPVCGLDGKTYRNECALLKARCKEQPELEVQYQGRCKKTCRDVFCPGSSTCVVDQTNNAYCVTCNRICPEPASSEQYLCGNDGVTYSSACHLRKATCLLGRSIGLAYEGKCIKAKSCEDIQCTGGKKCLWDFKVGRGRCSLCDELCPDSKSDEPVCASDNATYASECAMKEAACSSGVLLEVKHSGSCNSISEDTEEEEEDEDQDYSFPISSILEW
Chain of Torsin-1A (Homo sapiens) (O14656 whole entry, looked up): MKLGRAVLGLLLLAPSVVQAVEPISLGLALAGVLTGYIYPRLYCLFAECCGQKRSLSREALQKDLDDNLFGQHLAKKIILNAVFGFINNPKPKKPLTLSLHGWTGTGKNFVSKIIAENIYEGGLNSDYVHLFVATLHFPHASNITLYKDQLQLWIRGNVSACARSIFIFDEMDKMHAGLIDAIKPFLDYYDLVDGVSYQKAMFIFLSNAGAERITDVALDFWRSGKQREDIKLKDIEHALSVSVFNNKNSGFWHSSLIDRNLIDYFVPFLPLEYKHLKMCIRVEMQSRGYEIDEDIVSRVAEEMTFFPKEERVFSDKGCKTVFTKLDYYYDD
Chain of Streptavidin (Streptomyces avidinii) (P22629 whole entry, looked up): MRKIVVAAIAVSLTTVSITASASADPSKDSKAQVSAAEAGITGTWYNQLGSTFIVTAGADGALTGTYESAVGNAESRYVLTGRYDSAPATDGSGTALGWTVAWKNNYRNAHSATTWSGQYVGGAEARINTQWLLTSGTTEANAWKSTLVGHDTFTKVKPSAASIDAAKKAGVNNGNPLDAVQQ
Chain of Focal adhesion kinase 1 (Homo sapiens) (Q05397 whole entry, looked up): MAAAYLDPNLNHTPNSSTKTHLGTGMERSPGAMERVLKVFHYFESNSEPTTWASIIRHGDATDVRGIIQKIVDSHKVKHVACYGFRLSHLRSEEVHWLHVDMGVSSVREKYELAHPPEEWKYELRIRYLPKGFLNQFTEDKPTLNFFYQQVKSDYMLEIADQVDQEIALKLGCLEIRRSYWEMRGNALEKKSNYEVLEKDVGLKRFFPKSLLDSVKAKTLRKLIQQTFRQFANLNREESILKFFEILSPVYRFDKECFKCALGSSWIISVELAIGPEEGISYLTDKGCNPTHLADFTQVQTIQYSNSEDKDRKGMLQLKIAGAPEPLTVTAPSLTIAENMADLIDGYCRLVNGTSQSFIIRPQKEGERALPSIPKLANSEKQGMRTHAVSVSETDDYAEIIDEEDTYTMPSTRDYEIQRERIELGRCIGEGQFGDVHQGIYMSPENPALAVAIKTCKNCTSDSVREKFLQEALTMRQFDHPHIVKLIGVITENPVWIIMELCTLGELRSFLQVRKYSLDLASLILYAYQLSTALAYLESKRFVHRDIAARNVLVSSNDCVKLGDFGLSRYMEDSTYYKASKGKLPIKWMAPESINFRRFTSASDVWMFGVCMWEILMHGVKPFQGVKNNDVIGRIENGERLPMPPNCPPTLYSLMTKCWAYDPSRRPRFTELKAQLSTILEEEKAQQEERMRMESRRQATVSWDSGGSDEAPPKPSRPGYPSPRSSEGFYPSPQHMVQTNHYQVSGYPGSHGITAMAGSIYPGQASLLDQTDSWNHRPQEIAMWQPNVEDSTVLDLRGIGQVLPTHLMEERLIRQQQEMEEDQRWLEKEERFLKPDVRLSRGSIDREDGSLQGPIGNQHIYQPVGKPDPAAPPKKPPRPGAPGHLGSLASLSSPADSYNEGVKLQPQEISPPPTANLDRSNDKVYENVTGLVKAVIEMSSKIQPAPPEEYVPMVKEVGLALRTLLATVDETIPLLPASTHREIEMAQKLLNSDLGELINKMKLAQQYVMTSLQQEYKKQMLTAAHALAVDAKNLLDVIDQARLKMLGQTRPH

`CCOC(=O)C[C@H]1[C@H](OC(=O)c2ccc(-c3ccccc3)cc2)[C@@H](NC(=O)CC(C)C)c2cc(OCCCO)ccc2N1C(=O)Cc1ccc(OC)cc1`: the composite z-score was -0.283 in assay [1]; 0.686 in assay [2]; 0.0381 in assay [3]; 0.54 in assay [4]; -0.195 in assay [5]; 0.0007 in [6]. For the same compound, the composite z-score is -0.276 with Lefty1; 0.535 in assay [8]; 0.0564 in [10]; 0.438 in assay [15]; -0.0223 in assay [16]; -0.111 in the assay with Torsin-1A (Homo sapiens) [17]. The composite z-score with Torsin-1A (Homo sapiens) [18] was 0.508; in [19], -0.307. Besides, the z-score in [7] is 0.598; in assay [9], 0.491 (inactive); in assay [11] it was -0.155 (inactive); in assay [12] it was 0.606 (inactive); in assay [13] it was 0.0035 (inactive); in assay [14], -0.163 (inactive).

As to `C=CC[C@]1(C(=O)NCc2ccccc2)COC(c2ccc(OCCCO)cc2)=N1`, the composite z-score in assay [1] was 0.16; in assay [2], -0.0156; in [3], -0.19; in [4], 0.295; in [5] it was -0.431; in [6], -0.87. For the same compound, the composite z-score with Lefty1 is -0.95; in assay [8], 1.02; in assay [10], 0.602; in assay [15], -0.479; in assay [16], 0.0503; in the assay with Torsin-1A (Homo sapiens) [17], 0.29. Moreover, the composite z-score in the assay with Torsin-1A (Homo sapiens) [18] is 1.52; in assay [19], -0.88. The z-score in assay [7] was 1.03; in assay [9], -0.218 (inactive); in assay [11], -3.63 (inactive); in assay [12], 0.271 (inactive); in assay [13], 1.38 (inactive); in assay [14], -0.505 (inactive).

With `NCCCC[C@@H]1NC(=O)[C@H]2C[C@@H](C(=O)NCc3ccc(F)cc3)[C@@H](c3ccc(O)cc3)N2C1=O`, the composite z-score in [1] is 2.05; in [2], 0.969; in assay [3], -0.145; in [4] it was 0.165; in [5] it was 1.32; in assay [6] it was 1.32. For the same compound, the composite z-score in the assay with Lefty1 is 0.296; in [8], 1.2; in assay [10], -0.0979; in assay [15], 0.829; in assay [16], 0.0963; with Torsin-1A (Homo sapiens) [17], 1.18. The composite z-score is 2.58 with Torsin-1A (Homo sapiens) [18] and 1.11 in assay [19]. Besides, the z-score in assay [7] is -0.724; in [9], 0.242 (inactive); in assay [11] it was 0.12 (inactive); in [12], -0.0714 (inactive); in assay [13] it was 0.143 (inactive); in [14], 0.421 (inactive).

`C=C(COC)C(=O)CC[C@@H](OC(C)=O)c1ccc(OCCO)cc1`: the composite z-score is 0.476 in assay [1]; -0.358 in assay [2]; -0.822 in assay [3]; -0.467 in [4]; 1.25 in [5]; 0.945 in assay [6]. Also, the composite z-score with Lefty1 is 0.843; in assay [8], 0.774; in assay [10] it was 0.284; in assay [15] it was -0.0368; in [16] it was -0.0523; in the assay with Torsin-1A (Homo sapiens) [17], 1.82. The composite z-score is -0.241 with Torsin-1A (Homo sapiens) [18] and 1.64 in assay [19]. The z-score was -0.576 in assay [7]; -1.73 (inactive) in assay [9]; -0.354 (inactive) in assay [11]; -0.176 (inactive) in assay [12]; 0.625 (inactive) in assay [13]; 8.41 (active) in [14].

Take `COc1ccccc1CN1C(=O)c2ccccc2[C@](Cc2ccccc2I)(C(=O)NCCCN(C)C)[C@@H]1c1ccc(CO)cc1`: the composite z-score in assay [1] turned out to be 0.237; in assay [2], 1.21; in [3], 0.904; in assay [4] it was 0.944; in assay [5], 0.489; in assay [6], 0.141. Besides, the composite z-score in the assay on Lefty1 is 0.0523; in [8] it was 0.0618; in [10], 0.168; in [15], 0.956; in [16], -0.187; with Torsin-1A (Homo sapiens) [17] it was -0.26. The composite z-score in the assay with Torsin-1A (Homo sapiens) [18] amounted to 0.409; in assay [19] it was 0.814. Further, the z-score was -2.4 in assay [7]; -0.644 (inactive) in [9]; -5.84 (inactive) in assay [11]; 0.777 (inactive) in assay [12]; 3.31 (inactive) in assay [13]; 5.18 (inactive) in assay [14].

For the origin of these results see PubChem BioAssay.
